In PubChem BioAssay (EPA / NIEHS):
Active and inactive are the calls of the source. The calls were made as follows: active = hit-call score of the fitted dose curve at least 0.9, where 1 is the maximum; inactive = score below 0.9.

Columns and labels:
[1] = target: Transcription factor E2F1 (Homo sapiens) (UniProt Q01094); test: ATG_E2F_CIS: Attagene CIS-FACTORIAL HepG2 Assay for human E2F Transcription Factor 1 (AID 2282935); details: HepG2 Attagene cis-reporter, E2F reporter RNA transcripts; actives raise or lower the signal
How it was run: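 Transient MRTU transfection of HepG2; 24 h compound exposure; RNA → oligo(dT) RT → PCR → FAM label → HpaI cut → CE fluorescence. Gain/loss of signal fit against DMSO.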

[2] = ATG_E_Box_CIS: Attagene CIS-FACTORIAL HepG2 Assay for human Enhancer Box (E-box) (AID 2282936); details: HepG2 E-box cis-reporter transcription, actives raise or lower the signal
How it was run: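 Transiently transfected HepG2, endogenous TF-driven reporters, 24 h dosing. Readout: RT-PCR plus capillary electrophoresis of fluorescent reporter fragments. Gain or loss of signal fitted bidirectionally against DMSO baseline.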

[3] = ATG_M_61_CIS: Attagene CIS-FACTORIAL HepG2 Assay for M61 Transcription Factor (Internal Marker) (AID 2282937); details: HepG2 Attagene CIS-FACTORIAL M61 internal marker reporter; actives raise or lower the signal
How it was run: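 Fluorescence from labelled cDNA fragments, separated by capillary electrophoresis, quantifies reporter induction. HepG2 cells bearing transiently transfected cis-promoter MRTUs were incubated with test chemical for 24 h; DMSO defined baseline for gain/loss fitting.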

[4] = ATG_EGR_CIS: Attagene CIS-FACTORIAL HepG2 Assay for human Early Growth Response 1 (EGR1) (AID 2282938); details: HepG2 Attagene CIS-FACTORIAL EGR reporter mRNA; actives raise or lower the signal
How it was run: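 Cell-based multiplex transcription assay: HepG2 carrying transfected cis-element reporter units, 24 h chemical treatment. Fluorescence from capillary electrophoresis of RT-PCR products gives mRNA levels; fitting is bidirectional relative to DMSO.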

[5] = ATG_ERE_CIS: Attagene CIS-FACTORIAL HepG2 Assay for Estrogen Response Element (ERE) (AID 2282940); details: HepG2 ERE cis-reporter, Attagene RNA transcript; actives raise or lower the signal
How it was run: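 Cells used were human hepatoma HepG2, transfected with multiple reporter transcription units under cis-regulatory promoters. Reporter mRNA, read 24 h post-dosing via fluorescent RT-PCR products on capillary electrophoresis, was fitted bidirectionally relative to DMSO.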

[6] = ATG_Ets_CIS: Attagene CIS-FACTORIAL HepG2 Assay for human Erythroblast Transformation Specific (ETS) (AID 2282941); details: HepG2 ETS cis-reporter transcription, actives raise or lower the signal
How it was run: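 Bidirectional fit versus DMSO of reporter mRNA signal, detected by RT-PCR and capillary electrophoresis in HepG2 cells transiently transfected with cis-element reporters and dosed 24 h.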

[7] = target: Hepatocyte nuclear factor 3-beta (Homo sapiens) (UniProt Q9Y261); test: ATG_FoxA2_CIS: Attagene CIS-FACTORIAL HepG2 Assay for human Forkhead box A2 (FOXA2) (AID 2282942); details: HepG2 cis-reporter transcription factor activity, 24 h; actives raise or lower the signal
How it was run: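 In transiently transfected human HepG2 cells, promoter-driven reporter mRNA levels after 24 h chemical exposure are determined via RT-PCR with capillary electrophoresis. DMSO serves as baseline for bidirectional fitting.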

[8] = ATG_FoxO_CIS: Attagene CIS-FACTORIAL HepG2 Assay for human Forkhead box O (FoxO) (AID 2282943); details: HepG2 Attagene cis-reporter, FoxO element, mRNA; actives raise or lower the signal
How it was run: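 Transfected HepG2 reporter cells exposed to test chemical for 24 h; reporter RNA measured by reverse transcription, PCR and fluorescent capillary electrophoresis; curves fitted for increases and decreases against DMSO.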

[9] = ATG_GATA_CIS: Attagene CIS-FACTORIAL HepG2 Assay for human GATA Binding Protein (AID 2282944); details: HepG2 GATA cis-element reporter, Attagene multiplex mRNA; actives raise or lower the signal
How it was run: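 Endogenous transcription factor activity was captured through cis-promoter-driven reporters in transfected HepG2 cells. After 24 h exposure, reporter transcripts were quantified by RT-PCR with fluorescent capillary electrophoresis, and responses fitted both directions against DMSO.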

[10] = ATG_M_19_CIS: Attagene CIS-FACTORIAL HepG2 Assay for M19 Transcription Factor (Internal Marker) (AID 2282939); details: HepG2 Attagene CIS-FACTORIAL M19 internal marker reporter; actives raise or lower the signal
How it was run: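 Background-control endpoint from a multiplexed HepG2 reporter panel. Cells carrying cis-regulated reporter constructs are treated 24 h, then reporter transcripts are amplified, fluorescently labelled and sized by capillary electrophoresis. DMSO defines baseline.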

Chain of Hepatocyte nuclear factor 3-beta (Homo sapiens) (Q9Y261 whole entry, looked up): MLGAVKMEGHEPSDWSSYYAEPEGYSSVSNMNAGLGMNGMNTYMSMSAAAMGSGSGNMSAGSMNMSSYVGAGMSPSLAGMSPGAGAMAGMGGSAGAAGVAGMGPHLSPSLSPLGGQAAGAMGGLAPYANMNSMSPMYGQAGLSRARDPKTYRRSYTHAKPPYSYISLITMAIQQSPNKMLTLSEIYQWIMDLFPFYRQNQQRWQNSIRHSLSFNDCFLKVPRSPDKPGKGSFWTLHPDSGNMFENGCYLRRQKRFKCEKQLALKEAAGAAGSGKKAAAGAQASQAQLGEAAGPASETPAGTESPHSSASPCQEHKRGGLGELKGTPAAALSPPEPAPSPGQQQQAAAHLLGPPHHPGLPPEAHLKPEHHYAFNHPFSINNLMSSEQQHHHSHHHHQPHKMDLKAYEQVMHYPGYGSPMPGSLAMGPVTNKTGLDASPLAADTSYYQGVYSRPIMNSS
Chain of Transcription factor E2F1 (Homo sapiens) (Q01094 whole entry, looked up): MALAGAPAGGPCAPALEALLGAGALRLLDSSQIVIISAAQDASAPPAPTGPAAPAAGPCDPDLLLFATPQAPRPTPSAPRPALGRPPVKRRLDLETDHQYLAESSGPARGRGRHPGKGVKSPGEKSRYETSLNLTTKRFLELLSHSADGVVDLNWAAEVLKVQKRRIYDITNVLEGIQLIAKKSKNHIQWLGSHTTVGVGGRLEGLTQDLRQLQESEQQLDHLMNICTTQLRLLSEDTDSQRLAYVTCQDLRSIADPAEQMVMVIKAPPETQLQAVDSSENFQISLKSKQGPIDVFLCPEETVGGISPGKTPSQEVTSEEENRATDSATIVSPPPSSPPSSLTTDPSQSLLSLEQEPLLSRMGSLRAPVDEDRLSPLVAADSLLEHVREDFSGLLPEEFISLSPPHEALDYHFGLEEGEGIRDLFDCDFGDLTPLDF

Compound	outcome [1]	outcome [2]	outcome [3]	outcome [4]	outcome [5]	outcome [6]	outcome [7]	outcome [8]	outcome [9]	AC50 [5]	outcome [10]	AC50 [4]	AC50 [6]
CC(C)COC(=O)c1ccccc1	inactive	inactive	inactive	inactive	inactive	inactive	inactive	inactive	inactive				
O=C(O)c1ccc(C(=O)O)c(C(=O)O)c1	inactive	inactive	inactive	inactive	inactive	inactive	inactive	inactive	inactive				
O=[N+]([O-])c1cc(N(CCO)CCO)ccc1NCCO	inactive	inactive	inactive	inactive	inactive	inactive	inactive	inactive	inactive				
N=C1N=C(N)c2ccccc21	inactive	inactive	inactive	inactive		inactive	inactive	inactive	inactive	18.1 µM (active)			
CC1=CC(C)C(C=O)C(C)C1 (configuration not stated) (tested in a mixture with another compound)	inactive	inactive	inactive	inactive	inactive	inactive	inactive	inactive					
Nc1ccc(N)c([N+](=O)[O-])c1	inactive	inactive	inactive	inactive		inactive	inactive	inactive	inactive	41.6 µM (active) [middle of 5 runs]			
CC(O)CN (configuration not stated)	inactive	inactive	inactive	inactive	inactive	inactive	inactive	inactive	inactive				
CCC(=O)OC/C=C(\C)CCC=C(C)C	inactive	inactive	inactive	inactive	inactive	inactive	inactive	inactive	inactive				
Cc1cccc(C)c1	inactive	inactive	inactive	inactive	inactive	inactive	inactive	inactive	inactive				
c1ccc(Cc2ccccc2)cc1	inactive	inactive	inactive	inactive		inactive	inactive	inactive	inactive				
O=C1OCc2ccccc21	inactive	inactive	inactive	inactive	inactive	inactive	inactive	inactive	inactive				
CC(=N[Si](C)(C)C)O[Si](C)(C)C	inactive	inactive	inactive	inactive	inactive	inactive	inactive	inactive	inactive				
CC(C)COC(=O)c1ccccc1O		inactive	inactive	inactive	inactive	inactive	inactive	inactive			inactive		
C=C(C)C(=O)OCCC[Si](OC)(OC)OC	inactive	inactive	inactive	inactive	inactive	inactive	inactive	inactive	inactive				
CCC(C)(C)C1CCC(OC)CC1 (configuration not stated)	inactive	inactive	inactive	inactive	inactive	inactive	inactive	inactive	inactive				
CC(C)Cc1ccccc1		inactive	inactive	inactive	inactive	inactive	inactive	inactive	inactive		inactive		
CCOCC(C)O (configuration not stated)		inactive	inactive	inactive	inactive	inactive	inactive	inactive	inactive		inactive		
CC(=O)CC(C)(C)C1CCCCC1	inactive	inactive	inactive	inactive	inactive	inactive		inactive	inactive				
O=c1cc(-c2ccc(O)cc2)oc2cc(O)cc(O)c12	inactive	inactive	inactive				inactive	inactive	inactive	1.18 µM (active)		10.1 µM (active)	17.5 µM (active)
CCC(C)COC(=O)CC(C)C (configuration not stated)	inactive	inactive	inactive	inactive	inactive	inactive	inactive	inactive					
CCOC(=O)C(=O)OCC	inactive	inactive	inactive	inactive		inactive		inactive	inactive				
C=C(C)C(=O)OCCC(C)OC(=O)C(=C)C (configuration not stated)	inactive	inactive	inactive	inactive	inactive	inactive	inactive	inactive	inactive				
CCOC(=O)C=Cc1ccccc1	inactive	inactive	inactive	inactive	inactive	inactive	inactive	inactive	inactive				
CC(=O)CC(=O)N(C)C	inactive	inactive	inactive	inactive	inactive	inactive	inactive	inactive	inactive				
O=S1(=O)CC=CC1	inactive	inactive	inactive	inactive	inactive	inactive	inactive	inactive	inactive				
C=C(C)C(=O)OCCOCCOC(=O)C(=C)C	inactive	inactive	inactive	inactive		inactive	inactive	inactive					
CCC(C)C1CCCCC1=O (configuration not stated)	inactive	inactive	inactive	inactive	inactive	inactive	inactive	inactive	inactive				
CC(C)(C)c1cc(CCC(=O)OCCSCCOC(=O)CCc2cc(C(C)(C)C)c(O)c(C(C)(C)C)c2)cc(C(C)(C)C)c1O		inactive	inactive	inactive	inactive	inactive	inactive	inactive	inactive		inactive		
OCC=Cc1ccccc1		inactive	inactive	inactive		inactive	inactive	inactive					
CC(C)OB(OC(C)C)OC(C)C		inactive	inactive	inactive		inactive	inactive	inactive	inactive		inactive		
